# 14-3-3 PPI – 14-3-3 gamma protein interaction modulation | P61981 | FP, 14-3-3gamma / TMR-pS259-Raf peptide binding | inhibition, % at 40 µM | actives 0.19% (n = 160,000) | AID 422; in the data active means inhibition above about 30%
# Target sequence (P61981 whole entry, looked up): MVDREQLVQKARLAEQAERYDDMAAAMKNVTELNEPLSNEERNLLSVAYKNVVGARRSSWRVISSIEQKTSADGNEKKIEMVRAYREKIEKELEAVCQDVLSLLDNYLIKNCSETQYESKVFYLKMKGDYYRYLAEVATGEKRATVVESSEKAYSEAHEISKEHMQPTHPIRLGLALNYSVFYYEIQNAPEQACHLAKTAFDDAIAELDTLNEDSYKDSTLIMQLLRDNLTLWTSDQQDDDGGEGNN
# Numbers stand for hits; - = inactive; ! = not confirmed by another sample. This is one part of a sample in which hits are shown more often than they occur.
SMILES,14-3-3 PPI
Cc1ccc(CSc2nnc3c(n2)OC(c2ccccn2)Nc2ccccc2-3)cc1 (stereo unspecified),-
O=C(Nc1ccc(-c2noc(Cc3ccc([N+](=O)[O-])cc3)n2)cc1)c1ccccn1,-
O=C(O)c1cccnc1SC1CC(=O)N(c2ccc([N+](=O)[O-])cc2)C1=O (stereo unspecified),-
CC1=NN(C(=O)c2ccc(Cl)cc2)C(C)(C)C1,49.1
CCOC(=O)c1ccc(NC(=O)CN2CCN(c3ccccc3)CC2)cc1,-
CCOC(=O)C1=C(C)NC(C)=C(C(=O)OCC)C1c1ccc(-c2ccccc2)o1,39.9
COC(=O)C1=C(C)NC(=S)NC1c1cn(-c2ccccc2)nc1-c1ccc(OC)cc1 (stereo unspecified),-
Nc1c(C(=O)NCCc2ccccc2)sc2nc(-c3ccccc3)cc(C(F)(F)F)c12,-
C[n+]1ccn(CC#N)c1,-
CCOc1ccc2nc(SCC(=O)N(c3ccccc3)C(C)C)[nH]c2c1,-
COc1cc(C=Nc2ccc(NC(C)=O)cc2)cc(OC)c1OC,-
C=CCc1cccc(/C=N/c2ncn[nH]2)c1O,-
COc1ccc(NC(=O)Cc2c(C(=O)O)[nH]c3ccc(Cl)cc23)c(OC)c1,-
CCN(C(=O)c1ccccc1)c1ccc(C(O)(C(F)(F)F)C(F)(F)F)cc1,-
Cc1ccc(C(=O)NCC(C)(C)O)cc1,67
COc1ccc(OC)c(NC(=O)Cn2cnc3sc(C)c(S(=O)(=O)N4CC(C)CC(C)C4)c3c2=O)c1 (stereo unspecified),-
Cc1ccc(C(=O)NCCNC(=O)c2ccc(C)cc2)cc1,-
CCC1CCCCN1Cc1nc2c(c(=O)n(C)c(=O)n2C)n1CCOC (stereo unspecified),-
O=C1c2cccc3c([N+](=O)[O-])ccc(c23)C(=O)N1c1ccccc1,-
c1ccc(COCCOCCN2CCOCCOCCOCCOCCOCC2)cc1,119.5
CC(=O)Nc1ccc(S(=O)(=O)N(CC2C(C)C=C(C)CC2C)C2CCCCC2)cc1 (stereo unspecified),-
COc1cc2c(C(=O)NCc3cccnc3)cn(C)c(=O)c2cc1OC,-
CCc1ccccc1N(CC)C(=O)Cc1c(C(=O)O)[nH]c2ccccc12,-
CCCCSc1nnc2c(n1)OC(CC)Nc1ccc(Br)cc1-2 (stereo unspecified),-
C=CCC1C=CCC(CC=C)N1C(=O)C(F)(F)F (stereo unspecified),-
SMILES,14-3-3 PPI
CCOC(=O)CN=C1CC(C)(C)CC2=C1Sc1ncnc(OC)c1N2,81
C=CCSc1nnc2c(n1)OC(c1ccc(C)cc1)Nc1ccccc1-2 (stereo unspecified),32.9
CC(C)CC1CCCC(CC(C)C)N1CCO (stereo unspecified),-
Cc1ccc(Nc2ncc(C(=O)NCc3ccc(F)cc3)c3ccccc23)cc1Cl,-
CCSc1nnc2c(n1)OC(c1ccccc1F)Nc1ccccc1-2 (stereo unspecified),-
COc1ccccc1-n1c(C)nc2cc(C(=O)O)ccc21,39.6
Cc1cc(Br)ccc1N=Cc1c(O)ccc2ccccc12,-
CCC(=O)N1CCc2cc(S(=O)(=O)CCC(=O)NC(C)c3ccccc3)ccc21 (stereo unspecified),-
Cc1sc2nc(SCC(=O)N3CCN(CCO)CC3)n(-c3ccccc3)c(=O)c2c1C,-
Cc1ccccc1CS(=O)(=O)Cc1ccc(C(=O)NCc2ccccn2)o1,33
CCCCN(Cc1ccccc1)S(=O)(=O)c1ccc2c(c1)c(=O)n(C)c(=O)n2C,-
COc1ccc(Nc2nc(N3CCOCC3)nc(C)c2[N+](=O)[O-])cc1,-
CCC(NS(=O)(=O)c1ccc(C)cc1)C(=O)NC1CCCC(C)C1C (stereo unspecified),-
O=C(COc1ccc(Br)cc1)Nc1cccnc1,-
CCC(=O)N1CCc2cc(Br)cc(S(=O)(=O)CCC(=O)NC3CCCC3)c21,-
O=C(O)c1cccnc1SC1CC(=O)N(c2ccc(N3CCOCC3)cc2)C1=O (stereo unspecified),30.3
O=C(O)c1cc(-c2ccco2)[nH]n1,-
Cc1ccccc1OCC(O)Cn1c(SCC(N)=O)nc2c1c(=O)[nH]c(=O)n2C (stereo unspecified),-
COc1cc2c(cc1OC)C(COc1ccc3c(C)cc(=O)oc3c1)N(C(=O)C(C)Oc1ccccc1)CC2 (stereo unspecified),-
C=COCCN1CCOCC1,-
COC(=O)c1ccc2c(c1)NC(=O)CS2,-
CCCSc1nnc2c(n1)OC(C1CC=C(C)CC1C)Nc1ccccc1-2 (stereo unspecified),-
CCN(Cc1ccccc1)S(=O)(=O)c1ccc(F)c(C(=O)Nc2cc(C)ccc2C)c1,-
Cn1c(=O)c(NCCO)c2c3c(cccc31)C(=O)c1ccccc1-2,168
O=C1c2cccc3c(N4CCCCC4)ccc(c23)C(=O)N1c1ccccc1,-
SMILES,14-3-3 PPI
CCSc1c(C(N)=O)ccc2c1C(=O)c1ccccc1C2=O,-
Cc1cccc(C)c1N1C(=O)c2ccc([N+](=O)[O-])c3c([N+](=O)[O-])ccc(c23)C1=O,-
Cc1oc(NC(=O)C(F)(F)F)c(C#N)c1C,33
CCCCn1c(CCNC(=O)c2ccc(F)cc2)nc2ccccc21,-
CCOC(=O)c1[nH]c2ccccc2c1NC(=O)c1ccc(-c2ccccc2)cc1,-
O=C(C[n+]1ccc2ccccc2c1)c1ccccc1,45
COc1ccc(N(CC(=O)Nc2ccc(C)c(C)c2)S(=O)(=O)c2ccccc2)c(OC)c1,-
COc1ccc(N2C(=O)C3C4C=CC(C3C2=O)C2C3C(=O)N(c5ccc(OC)cc5)C(=O)C3C42)cc1 (stereo unspecified),-
COC(=O)c1sc2nc(-c3ccncc3)cc(C(F)(F)F)c2c1N,-
CC(C)(C)N1C(=O)C2C(C(=O)Nc3ccc(Br)cc3)C3C=CC2(O3)C1C(=O)NC1CCCCC1 (stereo unspecified),-
COc1ccc(Br)cc1C1Nc2ccc(Br)cc2-c2nnc(SC)nc2O1 (stereo unspecified),-
Cn1c(SCc2ccc([N+](=O)[O-])cc2)nc2c([nH]c3ccccc32)c1=O,-
CCSc1nnc2c(n1)OC(C1CC=C(C)CC1C)Nc1ccccc1-2 (stereo unspecified),-
CCCCSc1nnc2c(n1)OC(c1cc(OC)c(OC)c(OC)c1)Nc1ccccc1-2 (stereo unspecified),42.3
CCn1c(CSc2nnc3ccccn23)nc2cc(C(=O)O)ccc21,138.6
